Screen size: about 300,000 compounds; about 22,000 (7.3%) were called active. Inconclusive results (about 2%) are left out. This excerpt belongs to a sample that is enriched for actives. Values without a mark were called inactive. Rule as the data show it: active = activity score below about -60%; inconclusive = mostly about -28% to -61%; inactive = positive scores.

A short description of the test: Activators working through SNCA 5'UTR binding (MLPCN) (AID 1814). To be noted: alpha-synuclein 5'UTR reporter, activators screen; hits give low values; tested at 7.5 µM.
As to `Cc1ccc(-n2nc3cc(Cl)c(NC(=O)c4ccco4)cc3n2)cc1`, the activity score is -179% (active).

Take `C(=N\Nc1ccc2ccccc2n1)/c1ccc2c(c1)OCO2`: the activity score is 88.2%. Turning to `O=C(N/N=C/C=C/c1ccco1)c1cccs1`, the activity score was -86.4% (active). Next, `CC(=O)Nc1ccc(NC(=O)CN2CCCC(C)C2)c(Cl)c1` (stereo unspecified): -105% (active); `CCCc1nnc(NC(=O)c2cccs2)s1`: -80.1% (active). Consider `O=C(c1cc(-c2cccs2)on1)N1CCCCC1`, for which the activity score was -73.9% (active).

On to `O=C(CN1CCCCCC1)Nc1c(Cl)cc(Cl)cc1Cl`, for which the activity score is -86.3% (active). The result for `CSc1nccc(NC(=O)c2ccc(C(C)(C)C)cc2)n1` reads -147% (active). The result for `Clc1ccccc1SCc1nc2ccccc2[nH]1` reads -90.6% (active); that for `O=C(Cc1ccccc1)NCc1ccc(F)cc1`, -66.4% (active); that for `O=C(/C=C/c1ccc(N2CCOCC2)cc1)c1ccccc1`, -152% (active). As for `O=[N+]([O-])c1ccccc1S(=O)(=O)Nc1cccc2cccnc12`, the activity score was 59.9%. Next, `CC1CCCCC1NC(=O)/C(C#N)=C/C=C/c1ccccc1[N+](=O)[O-]` (stereo unspecified): -239% (active); `CC1CCC(NC(=O)c2ccc(N3CCCC3=O)cc2)CC1` (stereo unspecified): -64.3% (active); `O=C(Nc1cccnc1Cl)c1cc(-c2ccccc2O)on1`: -179% (active). As for `CN(C)CCCN(C(=O)c1ccc(S(=O)(=O)N2CCCc3ccccc32)cc1)c1nc2ccc(F)cc2s1`, the activity score is 74.2%.

In the case of `Cc1cc(Cl)ccc1OCc1nc(-c2ccncc2)no1`, the activity score was -162% (active).

Regarding `Cc1nn(C)cc1CNC(=O)Nc1ccc(Cl)cc1`, the activity score was -69.4% (active). Turning to `Cn1c(=NC(=O)C2CC2)sc2cc(F)cc(F)c21`, the activity score was -88% (active). For the molecule `COc1ccc(NCCc2ccccn2)cc1`, the activity score was -134% (active).

Consider `CCOc1ccccc1NC(=O)Cn1nnc(C(=O)NCc2cccs2)c1N`, for which the activity score is 84.9%.

Consider `CCOC(=O)c1c(C)[nH]c(C2=NNC(=NC(C)COC)SC2)c1C` (stereo unspecified), for which the activity score was -98.9% (active). Next, `Clc1ccc(Cc2nnc(-c3cccs3)o2)cc1`: -116% (active); `S=C(NCc1ccco1)Nc1ccc2c(c1)OCCO2`: -105% (active). On to `CCOc1ccc2nc(Nc3nc4ccc(NC(C)=O)cc4s3)sc2c1`, for which the activity score is -88.4% (active). The result for `Cc1cccc(NC(=S)Nc2ccc(Cl)c(Cl)c2)c1` reads -115% (active). With `COc1ccccc1-c1nnc(SCC(=O)N2CC(C)CC(C)C2)o1` (stereo unspecified), the activity score was 45.8%. Turning to `CCOC(=O)c1ccc(NC(=O)c2cccnc2)cc1`, the activity score is -77.6% (active). Consider `S=C(NCCc1ccccc1)N1CCCCC1`, for which the activity score is -106% (active).

In the case of `COc1ccccc1Cc1nc(-c2ccc(C)cc2)no1`, the activity score is -97.1% (active). The result for `Cn1c(Nc2cccc(Cl)c2)nc2ccccc21` reads -63.6% (active); that for `CCc1ccc(NC(=O)N2CCc3ccccc3C2)cc1`, -68.2% (active); that for `Cc1cc(NC(=O)COc2ccc(Cl)cc2Cl)n(CCC#N)n1`, -122% (active).

Take `CCOC(=O)/C(C#N)=C/c1ccc(N2CCCCC2)cc1`: the activity score was -72.9% (active). The result for `CC(C)(C)C(=O)Nc1ccc(-c2cn3cccnc3n2)cc1` reads -130% (active); that for `COCc1cc(C)nc(SCC(=O)Nc2cccc(C)c2)c1C#N`, -67.6% (active); that for `CC1CCN(C(=S)c2ccc(-c3ccc(Cl)cc3Cl)o2)CC1`, -91.3% (active). Next, `O=C(Nc1ccc(Oc2ccccc2)cc1)c1ccco1`: -119% (active). As to `CS(=O)(=O)N1CCc2nc(-c3ccccc3)sc2C1`, the activity score was -90.2% (active). The result for `Cc1ccc(-c2noc(C3CCCN(C(=O)c4cccc(Cl)c4)C3)n2)o1` (stereo unspecified) reads -109% (active); that for `CCOC(=O)c1c(NC(=O)c2ccc(Br)o2)sc2c1CCCC2`, -64.9% (active); that for `O=C(OCc1ccccc1F)c1ccc2c(c1)OCCO2`, -210% (active). Take `Oc1ccc(-c2csc(Nc3cccnc3)n2)cc1`: the activity score is -116% (active). The result for `CC(=O)NNC(=O)c1csc(Cc2c(Cl)sc3ccc(Cl)cc23)n1` reads 67.1%. Take `CCNC(=O)N1CCNC(=O)C1CC(=O)Nc1ccc(C(=O)OCC)cc1` (stereo unspecified): the activity score was -69.7% (active). Turning to `Cc1ccc(Oc2cnn(-c3ccccc3)c(=O)c2Br)cc1`, the activity score is -78.5% (active). Next, `COc1ccc2c(c1)O/C(=C\c1ccccc1O)C2=O`: -94.2% (active); `O=C(Nc1ccccc1)Nc1nc2ccccc2s1`: -64.8% (active); `CNS(=O)(=O)c1ccc(NC(=O)Nc2ccc3c(c2)OCO3)cc1`: -63.6% (active). Turning to `Cc1cccc(OC(=O)c2sc3ncn(C)c(=O)c3c2C)c1`, the activity score is -210% (active). Next, `Cn1ccc(NC(=O)Nc2ccc(Cl)cc2)n1`: -80.2% (active); `Brc1ccc2c(c1)[C@H]1OCC[C@H]1[C@@H](c1cccs1)N2`: 72.2%; `Cn1sc(NC(=O)c2ccccc2)nc1=O`: -72.7% (active).

`Oc1ccccc1CNc1ncc(Br)cc1Br`: the activity score was -62.4% (active). Next, `Nc1scc(-c2ccncc2)c1Cl`: -79.4% (active).

For `O=C(CN1C(=O)S/C(=C\c2ccccc2Cl)C1=O)NC1C=CS(=O)(=O)C1` (stereo unspecified), the activity score was -83.8% (active). On to `COC(=O)c1cc(Cl)c(NC(=O)c2ccco2)cc1OC`, for which the activity score was -96% (active). The result for `O=C(/C=C/c1ccc(Cl)cc1)Nc1ccc(Br)cn1` reads -62.5% (active); that for `NC(=O)c1ccccc1N=Cc1ccc2ccccc2c1`, -211% (active). Consider `Cc1cccc2cc3c(N)c(C(=O)N4CCCc5ccccc54)sc3nc12`, for which the activity score is 85.2%. In the case of `COCCNC(=O)c1ccc2nc(Cc3ccc(OC)c(OC)c3)oc2c1`, the activity score is -80.1% (active).

Values taken from PubChem BioAssay AID1814 (Broad Institute, 2009).
